DT40 TDP1 CPT = growth inhibition of DT40 Tdp1-/-;hTDP1 cells with camptothecin (screen for TDP1 inhibitors) | chicken DT40 Tdp1-/-;hTDP1 cells + 20 nM CPT, ATP luminescence, 48 h | Potency, µM (top dose mostly 46.2 µM), for the others: at the highest dose activity change, negative = growth inhibition, hits mostly inhibitors | hit rate 12% among 420,000; note: potency is the fitted concentration of half-maximal effect; nearly all actives have a fitted effect of over 55% in size
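Cell growth measured by CellTiter-Glo luminescence after a minimum 48 h, 37 C compound exposure with 20 nM CPT in Tdp1-knockout DT40 cells stably expressing hTDP1, seeded 400/well; qHTS titration format.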
uPA surface inh = inhibitors of cell surface uPA generation. cell surface uPA generation assay, qHTS. Potency, µM (series often up to 38.3 µM), for the others: top-dose activity change, negative = inhibition, actives largely listed as inhibitors. hit rate 0.31% among 330,000; active = well fitted inhibition curve with a large enough effect; inconclusive = small, poorly fitted or top-dose-only effect; inactive = no such curve, though single readings can be large or run the other way; tested in mouse RAW 264.7 cells; note: potency is the fitted concentration of half-maximal effect; nearly all actives have a fitted effect of over 55% in size
IL-1B inflam inh = blocks inflammasome-driven IL-1 beta release. THP-1 LPS/ATP IL-1B secretion, AlphaLISA, 16 h; stronger effect = lower value. activity change, % at 57.5 µM. hit rate 4.7% among 360,000. AID 743279; in the data active = activity change below about -50%; inconclusive = mostly about -30% to -49%
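THP-1 cells pretreated 1 hr with compounds (up to 57.5 uM final), then stimulated with LPS (250 ng/mL final) plus ATP (1.25 mM final); secreted IL-1B measured by AlphaLISA after 16 hr, decreased signal indicating inhibition.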
HT1080 IDH1KD tx = kills HT-1080 cells with IDH1 knockdown | hit rate 2% among 360,000 | HT-1080 IDH1 knockdown viability, ATP luminescence, 48 h | Potency, µM (doses to about 46.1 µM), inactives show at the highest dose activity, negative = toxicity, actives largely listed as cytotoxic;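 note: potency is the fitted concentration of half-maximal effect; 0% = DMSO wells and -100% = cell-free medium wells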
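Using the IDH1-knockdown HT-1080 line run in the same batch and compound series as the NT line, viability after 48 h at 37 °C was determined by CellTiter-Glo luminescence and expressed as % activity.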
TDP1 cell noCPT = qHTS for Inhibitors of human tyrosyl-DNA phosphodiesterase 1 (TDP1): qHTS in cells in absence of CPT | DT40 Tdp1-/- hTDP1 cells, no CPT, ATP luminescence, 48 h | Potency, µM (highest dose often 46.2 µM), inactives show at the top dose activity change, negative = growth inhibition, most hits filed as inhibitors | hit rate 15% among 420,000 | AID 686978, 2013; note: potency is the fitted concentration of half-maximal effect; nearly all actives have a fitted effect of over 55% in size
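Readout: luminescence from CellTiter-Glo after 30 min in the dark at RT. Cells: DT40 Tdp1-/- with stable hTDP1, 400/well. Exposure: compounds alone, ≥48 hr, 37 °C.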
HT1080NT lethal = kills 2HG-producing HT-1080-NT fibrosarcoma cells; hit rate 1.6% among 360,000; Potency, µM (series often up to 46.1 µM), for the others: top-dose activity, negative = less viability, actives largely listed as cytotoxic; HT-1080-NT fibrosarcoma viability, CellTiter-Glo ATP luminescence, 48 h;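 note: NT is the 2HG producing partner of a matched IDH1 knockdown line; potency is the fitted concentration of half-maximal effect; 0% = DMSO-treated cells and -100% = media-only wells without cells; nearly all actives have a fitted effect of over 55% in size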
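Viability of the 2HG-overproducing fibrosarcoma line after 48 hours of compound exposure at 37 degrees C was determined by luminescence with CellTiter-Glo, and concentration-effect curves were then fitted and categorized.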
An asterisk follows results filed as active. Sampled rows, rich in hits. Any-hit rate of the full collection: about 19%. Unless noted, calls come from the whole dose curve; as a rule, active = well fitted curve in the direction sought with a large enough effect; inconclusive = small, poorly fitted or top-dose-only effect, or another doubt; inactive = no such curve, though single readings can be large; an effect the other way counts as inactive or inconclusive. Unless noted, % is set by controls: 0 for no effect and ±100 for the full control effect.

For COc1ccc(N2C(=O)[C@H]3[C@@H](C2=O)C2c4ccccc4C=NN2[C@H]3C(=O)C(C)(C)C)cc1 (stereo partly drawn) the results were DT40 TDP1 CPT 5.4%, uPA surface inh 5.8%, IL-1B inflam inh 14.9, HT1080 IDH1KD tx 5.5%, TDP1 cell noCPT -26.6% and HT1080NT lethal 7.3%.
Screening CC(NC(=O)C1CC(=O)N(c2ccc3c(c2)OCCO3)C1)c1ccccc1 (stereo not drawn) returned DT40 TDP1 CPT -10.1%, IL-1B inflam inh -12.5, HT1080 IDH1KD tx -1.7%, TDP1 cell noCPT -6.8% and HT1080NT lethal 12.4%.
`CC(=O)c1sc(NC(=O)CCS(=O)(=O)c2ccc(F)cc2)nc1C` gave DT40 TDP1 CPT 2.59µM*, IL-1B inflam inh -94.1*, HT1080 IDH1KD tx inconclusive, TDP1 cell noCPT 2.91µM* and HT1080NT lethal inconclusive.
`COCCCNc1nc(NCc2ccccc2OC)c2cnn(C)c2n1` gave DT40 TDP1 CPT inconclusive and TDP1 cell noCPT 23.1µM*.
Screening C[C@@H](NC(=O)[C@@H]1CCCN1C(=O)[C@@H]1CCCN1C(=O)OC(C)(C)C)c1ccccc1 returned DT40 TDP1 CPT -7.9%, IL-1B inflam inh 0.0, HT1080 IDH1KD tx 15.7%, TDP1 cell noCPT -14.8% and HT1080NT lethal 9.1%.
For CCCCNc1nccnc1-c1cccc(C=O)c1 the results were DT40 TDP1 CPT 18.4µM*, IL-1B inflam inh 39.9, HT1080 IDH1KD tx 21.2%, TDP1 cell noCPT inconclusive and HT1080NT lethal inconclusive.
For C[C@H]1CN([C@@H](C)CO)C(=O)c2cc(C3=CCCC3)cnc2O[C@@H]1CN(C)C(=O)c1ccncc1 the results were DT40 TDP1 CPT -15.4%, IL-1B inflam inh 8.9, HT1080 IDH1KD tx -4.4%, TDP1 cell noCPT -21.6% and HT1080NT lethal -10.2%.
Screening CCOC(=O)[C@@H]1[C@H]2COc3ccccc3[C@@H]2N2C(=O)N(c3ccc(C)cc3)C(=O)[C@@]12C returned DT40 TDP1 CPT 2.5%, uPA surface inh -19.9%, IL-1B inflam inh 25.5, HT1080 IDH1KD tx 2.1%, TDP1 cell noCPT -27.5% and HT1080NT lethal -8.3%.
CC(C)NC(=O)c1ccc(-c2ccc(F)c(F)c2)c2ccoc12 was read as DT40 TDP1 CPT 25.9µM*, IL-1B inflam inh -23.8, HT1080 IDH1KD tx -2.5%, TDP1 cell noCPT 23.1µM* and HT1080NT lethal 11.5%.
`COc1ccc(Cl)cc1-c1nc(-c2ccc(NC(=O)c3ccncc3)cc2)no1` gave DT40 TDP1 CPT inconclusive, uPA surface inh 1.0%, IL-1B inflam inh 12.3, HT1080 IDH1KD tx 9.8%, TDP1 cell noCPT 10.3µM* and HT1080NT lethal inconclusive.
For CCOC(=O)c1c(C)oc2ncnc(N3CCN(c4ccc(C)cc4C)CC3)c12 the results were DT40 TDP1 CPT 20.6µM* and TDP1 cell noCPT 23.1µM*.
For O=C(C1CCCCC1)N(Cc1cccnc1)c1nc2c(F)cccc2s1 the results were DT40 TDP1 CPT 20.6µM* and TDP1 cell noCPT 20.6µM*.
For COc1ccc(S(=O)(=O)N2CCOCC2)cc1NC(=O)CSc1nnc(N)s1 the results were DT40 TDP1 CPT 1.6%, uPA surface inh 1.0%, IL-1B inflam inh 14.0, HT1080 IDH1KD tx 5.5%, TDP1 cell noCPT -15.5% and HT1080NT lethal -2.1%.
Screening CCN(CC)S(=O)(=O)c1cccc(C(=O)Oc2cccnc2)c1 returned DT40 TDP1 CPT -16.3%, uPA surface inh -6.6%, IL-1B inflam inh 0.0, HT1080 IDH1KD tx -0.3%, TDP1 cell noCPT -18.9% and HT1080NT lethal -2.2%.
`COCCCNC(=O)CSC1=Nc2ccccc2C2=NC(CCC(=O)NCc3ccccc3OC)C(=O)N12` (stereo not drawn) gave DT40 TDP1 CPT 16.4µM* and TDP1 cell noCPT 18.4µM*.
Screening CC(C)N1CCc2c(sc(NC(=O)c3ccc(S(=O)(=O)N4CCCCC4C)cc3)c2C(N)=O)C1 (stereo not drawn) returned DT40 TDP1 CPT inconclusive, uPA surface inh 0.4%, IL-1B inflam inh -15.5, HT1080 IDH1KD tx inconclusive, TDP1 cell noCPT inconclusive and HT1080NT lethal -27.5%.
Screening COCCNC(=O)c1ccc(Cn2c(SCC(=O)NC(C)C)nc3ccccc3c2=O)cc1 returned DT40 TDP1 CPT inconclusive and TDP1 cell noCPT -16.9%.
Screening CCCC(=O)N1CCCC(c2cc(C(=O)NCc3ccccc3)no2)C1 (stereo not drawn) returned DT40 TDP1 CPT -10.5%, IL-1B inflam inh 0.6, HT1080 IDH1KD tx inconclusive, TDP1 cell noCPT -7.4% and HT1080NT lethal 20.6%.
O=C(Nc1ccccn1)c1ccc(Cl)c(S(=O)(=O)N2CCc3ccccc32)c1 was read as DT40 TDP1 CPT 16.4µM*, uPA surface inh 6.1%, IL-1B inflam inh -28.3, HT1080 IDH1KD tx -10.1%, TDP1 cell noCPT inconclusive and HT1080NT lethal -2.2%.
For O=C(Nc1cccc(Cl)c1N1CCOCC1)c1ccc([N+](=O)[O-])o1 the results were DT40 TDP1 CPT inconclusive, uPA surface inh -4.7%, IL-1B inflam inh -14.7, HT1080 IDH1KD tx 8.1%, TDP1 cell noCPT inconclusive and HT1080NT lethal 10.9%.
FC(F)C(F)(F)Oc1cccc(Nc2nccn3c(-c4cccc5ccccc45)cnc23)c1 was read as DT40 TDP1 CPT 16.4µM*, IL-1B inflam inh -25.6, HT1080 IDH1KD tx inconclusive, TDP1 cell noCPT inconclusive and HT1080NT lethal inconclusive.
For Cc1ccc2nc(NC(=O)CSc3nccn3Cc3ccc(Cl)cc3)sc2c1 the results were DT40 TDP1 CPT -6.3% and TDP1 cell noCPT -7.0%.
`CSc1nc(N)c2ncn([C@H]3O[C@H](COP(=O)(O)OP(=O)(O)OP(=O)(O)O)[C@@H](O)[C@@H]3O)c2n1` gave DT40 TDP1 CPT -0.4% and TDP1 cell noCPT inconclusive.
`Cc1cccc(-c2nnc(C3CCN(S(=O)(=O)c4cccc(Cl)c4)CC3)o2)c1` gave DT40 TDP1 CPT 3.66µM* and TDP1 cell noCPT 2.91µM*.
Cc1ccn2c(Nc3ccccc3C)c(-c3ccc(N4CCOCC4)cc3)nc2c1 was read as DT40 TDP1 CPT 18.4µM* and TDP1 cell noCPT inconclusive.

Screening results (PubChem)
